In PubChem BioAssay AID651789 (National Center for Advancing Translational Sciences (NCATS), 2012):
Inconclusive results are not listed. Active and inactive are the calls of the source. The call rests on the fitted dose curve; in most records, active means well fitted inhibition curve with a large enough effect; inconclusive means small, poorly fitted or top-dose-only effect; inactive means no such curve, though single readings can be large or run the other way.

Assay: Acumen qHTS Assay for Inhibitors of the mTORC1 Signaling Pathway in WT MEF Cells: Hit Validation; further: nearly all actives have a fitted effect of over 60% in size;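 on activity change, negative = inhibition: phospho-rpS6 Ser235/236 immunofluorescence normalised to propidium iodide cell stain; percent of cells above a cutoff set by 7.5 nM rapamycin treated wells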
Conditions: Acumen imaging; series mostly up to 37.3 µM; activity change, negative = inhibition: at the top concentration
How it was run: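 Read-out is immunofluorescent phospho-rpS6 (Ser235/236) normalised to PI-stained cell number, reported as % active cells using a 7.5 nM rapamycin threshold. Cells: WT or Tsc2-/-, p53-/- MEFs, compound-exposed 24 h at 37C; PI count also tracks viability.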
Potency means the concentration at half of the fitted maximal effect.

Potency, active:
CCCCC(CC)CNC(=O)c1ccc(Cn2c(=O)[nH]c3cc(OC)c(OC)cc3c2=O)cc1 (stereo not given) 13.1 µM
CC(C)CS(=O)(=O)c1oc(-c2ccc(F)cc2)nc1S(=O)(=O)c1ccccc1 0.585 µM
CCOc1ccc(S(=O)(=O)N(C(=O)c2ccncc2)c2ccc3oc(C)c(C(=O)OC)c3c2)cc1 14.7 µM
CCN(c1ccccc1)S(=O)(=O)c1ccc(NC(=O)c2nc(S(C)(=O)=O)ncc2Cl)cc1 1.04 µM
O=C(Nc1ccc2oc(-c3ccc4ccccc4c3)nc2c1)c1cc(Br)ccc1Cl 13.1 µM
CCNC(=O)c1c(NC(=O)c2nc(S(=O)(=O)CC)ncc2Cl)sc2c1CCCC2 0.585 µM
CCc1ccc(NC(=O)C2CCCN(S(=O)(=O)c3c(C)noc3/C=C/N(C)C)C2)cc1 (stereo not given) 2.07 µM
C=CCc1c(C)nc2nc(SCC(=O)Nc3ccc(C)c(C)c3)nn2c1C 1.17 µM

Activity change, negative = inhibition, inactive:
Brc1ccc(Nc2c3c(nc4nncn24)CCC3)cc1 3.82%
Cc1nn(CCCC(=O)NCc2ccccc2)c(=O)c2c1sc1ccccc12 38.6%
Cc1ccc(-n2ncc(C(=O)NCCCN3CCc4ccccc4C3)c2C2CCN(C(=O)OC(C)(C)C)CC2)c(C)c1 44.2%
Cc1c(C(=O)OC2CCC(C)CC2)[nH]c2c1C(=O)CC(c1ccc(F)cc1)C2 (stereo not given) -0.763%
CCOC(=O)c1ccc(N2C(=O)c3n[nH]c(-c4cccs4)c3C2c2cccc(F)c2)cc1 (stereo not given) -12.8%
Cc1ccc(CN2C(=O)C(=O)c3cc(Br)cc(C)c32)cc1 -25.5%
CCSc1oc(-c2ccc(F)cc2)nc1S(=O)(=O)c1ccc(C)cc1 -16.5%
Cc1cc(C)c(NC(=O)c2sc3nc(C)cc(C)c3c2NC(=O)c2ccccc2)c(C)c1 67.9%
CCOC(=O)Cc1ccc(NC(=O)n2ncc3cc(Cl)ccc32)cc1 15.1%
Cc1nn(C(C)C(=O)NC2CCC(C)CC2)c(=O)c2c1sc1ccccc12 (stereo not given) 1.53%
COc1cc(C(=O)N(CCCN(C)C)c2nc3c(OC)cccc3s2)cc(OC)c1OC -2.29%
COc1cc(NC(=O)c2cccc3c2C(=O)N(C2CCCCC2)C3)cc(OC)c1OC -18.3%
O=S(=O)(c1ccccc1)n1nc(-c2ccc(Cl)cc2)nc1NCc1ccccc1 -20.8%
CCc1ccc(OCC(=O)N(Cc2ccc(C)cc2)Cc2ccco2)cc1 24%
Cc1cc(C)c(NC(=O)C2CCN(c3nc4ccccc4n4cccc34)CC2)c(C)c1 -22.3%
COc1ccc(CNC(=O)C2CCN(c3nc4ccc(C)cc4[nH]3)CC2)cc1 29.6%
CCC1CN(C(=O)NCc2ccc(F)cc2)c2cc(C)ccc2O1 (stereo not given) -4.58%
CC1=C(C(=O)OC2CCCC2)C(c2ccccc2Cl)CC(=O)N1 (stereo not given) -20.9%
CCc1ccccc1NC(=O)CSc1nc2c(oc3ccccc32)c(=O)n1-c1ccccc1F 26.8%
COc1ccc(-c2nc(S(=O)(=O)c3ccc(Cl)cc3)c(N3CCCCCC3)o2)cc1 -10.6%
COc1ccc(Cn2c(C(=O)O)c(CNCc3ccc(SC)cc3)c3ccc(OC)cc32)cc1 -3.13%
CCN(C(=O)C(NS(=O)(=O)c1ccc(Br)s1)c1ccccc1)c1ccc(C)c(C)c1 (stereo not given) -7.02%
Cc1ccc(NC(=O)CSc2ncc3c(n2)-c2ccccc2N(C)S3(=O)=O)c(Cl)c1 -9.36%
CC(C)N(C(=O)CSc1nc2ccc(Cl)cc2[nH]1)c1ccccc1 -24%
NC(N)=NC(=O)c1nc(Cl)c(N)nc1N -21.2%
CCOc1ccc(-c2cnc(NCc3ccc(C(F)(F)F)cc3)n2C)cc1 -3.05%
O=C(Nc1cccc(NC(=O)c2ccccc2Cl)c1)c1cccc(Br)c1 9.16%
CCc1ccccc1NC(=O)CSCc1cnn(-c2ccccc2)c1-n1cccc1 -1.53%
COc1ccc(CCNC(=O)c2ccc3c(c2)N(Cc2ccccc2)CCS3)cc1OC 11.5%
CCc1ccc(NC(=O)CSc2nccn2C2CCCC2)cc1 17.4%
COc1cc2ncnc(Nc3ccc(F)c(Cl)c3)c2cc1OCCCN1CCOCC1 -26.5%
CCOCc1cc(CN2CCN(c3ccccc3OC)CC2)c(O)c2ncccc12 3.82%
